PubChem BioAssay (EPA / NIEHS)
Inconclusive results are not listed. Activity calls are given as the source filed them. Rule for the calls, unless noted: active = hit-call score of the fitted dose curve at least 0.9, where 1 is the maximum; inactive = score below 0.9.

Key:
[1] = ATG_PPRE_CIS: Attagene CIS-FACTORIAL HepG2 Assay for human Peroxisome Proliferator-activated Response Element (PPRE) (AID 2282958); conditions: HepG2 PPRE cis-element reporter, Attagene transcription factor profiling; actives raise or lower the signal
How it was run: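 PPRE activity in HepG2: transient cis-reporter transfection, 24 h compound incubation, reporter mRNA by RT-PCR and CE fluorescence; gain/loss fitted against DMSO.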

[2] = ATG_RORE_CIS: Attagene CIS-FACTORIAL HepG2 Assay for human RAR-related Orphan Receptor Element (RORE) (AID 2282959); conditions: HepG2 Attagene cis-factorial RORE reporter, mRNA; actives raise or lower the signal
How it was run: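 A 24-hour exposure of transfected HepG2 hepatoma cells precedes RNA isolation and reporter RT-PCR. Labeled products are digested with HpaI and resolved by capillary electrophoresis, with gain or loss of signal scored relative to DMSO.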

[3] = ATG_Sox_CIS: Attagene CIS-FACTORIAL HepG2 Assay for human SRY-box transcription factor (SOX) (AID 2282960); conditions: HepG2 Attagene cis-factorial SOX reporter, mRNA; actives raise or lower the signal
How it was run: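 HepG2, cis reporter units, 24 h exposure. Reporter mRNA: RT-PCR → FAM labelling → HpaI → CE fluorescence. Bidirectional fit vs DMSO.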

[4] = target: Transcription factor Sp1 (Homo sapiens) (UniProt P08047); test: ATG_Sp1_CIS: Attagene CIS-FACTORIAL HepG2 Assay for human Specificity Protein 1 (Sp1) (AID 2282961); conditions: HepG2 Sp1 cis-reporter transcription, actives raise or lower the signal
Transcription factor Sp1 (Homo sapiens), sequence (P08047 whole entry, looked up, the tested form may be a part): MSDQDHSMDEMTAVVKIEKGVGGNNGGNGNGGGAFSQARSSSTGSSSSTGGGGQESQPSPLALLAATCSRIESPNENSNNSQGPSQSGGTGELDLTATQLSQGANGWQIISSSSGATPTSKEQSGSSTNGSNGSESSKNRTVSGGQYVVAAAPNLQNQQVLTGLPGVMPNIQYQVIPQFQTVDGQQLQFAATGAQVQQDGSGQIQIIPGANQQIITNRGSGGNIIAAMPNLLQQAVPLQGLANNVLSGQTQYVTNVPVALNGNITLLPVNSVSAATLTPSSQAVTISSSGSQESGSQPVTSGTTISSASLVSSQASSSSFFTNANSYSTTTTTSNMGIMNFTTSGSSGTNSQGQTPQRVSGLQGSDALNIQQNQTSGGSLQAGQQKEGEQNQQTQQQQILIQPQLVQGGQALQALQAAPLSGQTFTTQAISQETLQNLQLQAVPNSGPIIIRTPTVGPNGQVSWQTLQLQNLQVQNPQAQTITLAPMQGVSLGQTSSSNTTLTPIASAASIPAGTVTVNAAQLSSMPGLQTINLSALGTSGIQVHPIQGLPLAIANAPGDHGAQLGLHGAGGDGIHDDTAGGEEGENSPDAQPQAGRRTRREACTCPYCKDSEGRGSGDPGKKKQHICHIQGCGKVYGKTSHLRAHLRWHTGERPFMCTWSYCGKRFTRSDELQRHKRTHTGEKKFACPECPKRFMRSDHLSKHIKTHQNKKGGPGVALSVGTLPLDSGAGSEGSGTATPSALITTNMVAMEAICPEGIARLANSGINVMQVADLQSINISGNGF
How it was run: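 Liver-derived HepG2 cells, cis-element reporter library, 24 h treatment; RNA isolated, cDNA amplified with reporter-specific primers, FAM-labeled fragments sized on capillary analyzer. DMSO baseline, bidirectional curve fit.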

[5] = ATG_SREBP_CIS: Attagene CIS-FACTORIAL HepG2 Assay for human Sterol Regulatory Element Binding (SREBP) (AID 2282962); conditions: HepG2 Attagene cis-factorial SREBP reporter, mRNA; actives raise or lower the signal
How it was run: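 mRNA induction of transfected cis-promoter reporters in HepG2 cells, 24 h post-dose. Detection: RT-PCR with 6-FAM-labelled products, HpaI digest, capillary electrophoresis. DMSO served as negative control and baseline.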

[6] = target: Signal transducer and activator of transcription 3 (Homo sapiens) (UniProt P40763); test: ATG_STAT3_CIS: Attagene CIS-FACTORIAL HepG2 Assay for human Signal Transducer and Activator of Transcription 3 (STAT3) (AID 2282963); conditions: HepG2, Attagene cis-factorial STAT3 reporter transcription; actives raise or lower the signal
Signal transducer and activator of transcription 3 (Homo sapiens), sequence (P40763 whole entry, looked up): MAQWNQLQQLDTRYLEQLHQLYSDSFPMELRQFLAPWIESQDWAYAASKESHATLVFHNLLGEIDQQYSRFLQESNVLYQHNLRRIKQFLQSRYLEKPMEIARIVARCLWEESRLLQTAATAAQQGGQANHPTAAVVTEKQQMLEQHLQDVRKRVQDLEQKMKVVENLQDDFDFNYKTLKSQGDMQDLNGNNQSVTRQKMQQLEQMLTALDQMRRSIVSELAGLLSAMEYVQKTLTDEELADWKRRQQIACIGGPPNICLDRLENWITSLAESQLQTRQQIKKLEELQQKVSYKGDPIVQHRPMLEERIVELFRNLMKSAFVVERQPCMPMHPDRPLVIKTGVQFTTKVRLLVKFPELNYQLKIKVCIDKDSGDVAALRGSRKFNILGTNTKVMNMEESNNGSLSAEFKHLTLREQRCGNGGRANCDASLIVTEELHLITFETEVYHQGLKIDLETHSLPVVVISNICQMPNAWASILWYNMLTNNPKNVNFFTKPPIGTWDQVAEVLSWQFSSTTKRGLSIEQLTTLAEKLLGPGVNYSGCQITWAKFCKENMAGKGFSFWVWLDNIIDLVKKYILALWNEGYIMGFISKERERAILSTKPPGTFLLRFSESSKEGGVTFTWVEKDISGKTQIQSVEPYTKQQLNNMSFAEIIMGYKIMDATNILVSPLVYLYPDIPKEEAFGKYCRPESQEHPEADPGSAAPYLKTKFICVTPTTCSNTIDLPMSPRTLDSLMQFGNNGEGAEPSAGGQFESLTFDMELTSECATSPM
How it was run: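 Values derive from bidirectional fits relative to DMSO of reporter mRNA levels, measured by RT-PCR with capillary electrophoresis, in HepG2 cells carrying transiently transfected cis-regulated reporter units and exposed 24 h.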

[7] = ATG_TA_CIS: Attagene CIS-FACTORIAL HepG2 Assay for human TA Basal Promoter (AID 2282964); conditions: HepG2 Attagene CIS-factorial TA basal promoter reporter; actives raise or lower the signal
How it was run: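 HepG2 cells transiently transfected with multiple reporter units under cis promoter elements, reporting endogenous transcription factor activity; this endpoint tracks the TA basal promoter as background control. Reporter mRNA after 24 h dosing measured by RT-PCR/capillary electrophoresis; bidirectional fits versus DMSO.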

[8] = ATG_TCF_b_cat_CIS: Attagene CIS-FACTORIAL HepG2 Assay for human T-Cell-Factor with beta-catenin (TCF/b-cat) (AID 2282965); conditions: HepG2 TCF/beta-catenin cis-reporter transcription, actives raise or lower the signal
How it was run: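 Cells of the HepG2 line carry transiently transfected reporter units whose promoters respond to endogenous factors. Twenty-four hours post-dosing, reporter mRNA induction is measured by fluorescent RT-PCR and capillary electrophoresis, with DMSO as baseline.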

[9] = ATG_TAL_CIS: Attagene CIS-FACTORIAL HepG2 Assay for human TAL Basal Promoter (AID 2282966); conditions: HepG2 Attagene cis-factorial TAL promoter reporter; actives raise or lower the signal;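 note: background control endpoint measuring basal TAL promoter reporter mRNA not a specific factor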
How it was run: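 HepG2 cells transiently transfected with multiplexed cis-promoter reporter units, dosed 24 h. Reporter mRNA quantified by RT-PCR, 6-FAM labelling, HpaI digestion and capillary electrophoresis; TAL basal promoter serves as background control, fitted bidirectionally versus DMSO.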

[10] = ATG_VDRE_CIS: Attagene CIS-FACTORIAL HepG2 Assay for human Vitamin D Receptor Element (VDRE) (AID 2282968); conditions: HepG2 VDRE cis-reporter transcription, actives raise or lower the signal
How it was run: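 Cell-based multiplexed reporter format in human liver HepG2 cells, 24 h post-dose. Fluorescence from capillary electrophoresis of reporter cDNA gives the signal, with DMSO as negative control and baseline.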

[11] = target: Estrogen receptor (Homo sapiens) (UniProt P03372); test: ATG_ERa_TRANS: Attagene TRANS-FACTORIAL HepG2 Assay for human Estrogen Receptor alpha (ERa) (AID 2282970; active = hit-call score of the fitted dose curve at least 0.9, where 1 is the maximum); conditions: HepG2 Attagene TRANS ERa GAL4 reporter, mRNA
Estrogen receptor (Homo sapiens), sequence (P03372 whole entry, looked up, the tested form may be a part): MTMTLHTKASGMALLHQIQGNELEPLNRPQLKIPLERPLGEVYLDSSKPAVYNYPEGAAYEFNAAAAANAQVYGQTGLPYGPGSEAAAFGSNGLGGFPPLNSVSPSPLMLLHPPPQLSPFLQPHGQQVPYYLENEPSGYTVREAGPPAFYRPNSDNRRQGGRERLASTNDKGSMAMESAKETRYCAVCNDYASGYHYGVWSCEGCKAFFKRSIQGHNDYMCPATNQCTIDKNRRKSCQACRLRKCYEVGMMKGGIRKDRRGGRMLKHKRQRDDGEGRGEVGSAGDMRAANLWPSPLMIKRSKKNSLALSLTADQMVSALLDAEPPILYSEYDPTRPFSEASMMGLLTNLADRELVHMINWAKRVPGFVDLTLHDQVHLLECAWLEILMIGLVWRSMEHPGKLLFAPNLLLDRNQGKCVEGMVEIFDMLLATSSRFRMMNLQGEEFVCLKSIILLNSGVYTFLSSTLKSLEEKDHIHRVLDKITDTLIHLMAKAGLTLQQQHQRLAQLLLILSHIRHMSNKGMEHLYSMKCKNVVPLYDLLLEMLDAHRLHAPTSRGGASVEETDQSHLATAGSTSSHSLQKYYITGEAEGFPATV
How it was run: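 HepG2 cells transiently transfected with multiplexed GAL4-UAS reporter units read out chimeric NR-Gal4 activity. After 24 h compound exposure, reporter mRNA was quantified by RT-PCR, 6-FAM labeling, HpaI digestion and capillary electrophoresis, relative to DMSO.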

[12] = target: Steroid hormone receptor ERR1 (Homo sapiens) (UniProt P11474); test: ATG_ERRa_TRANS: Attagene TRANS-FACTORIAL HepG2 Assay for human Estrogen-Related Receptor alpha (ERRa) (AID 2282971; active = hit-call score of the fitted dose curve at least 0.9, where 1 is the maximum); conditions: HepG2 Attagene TRANS reporter, ERRa transactivation
Steroid hormone receptor ERR1 (Homo sapiens), sequence (P11474 whole entry, looked up, the tested form may be a part): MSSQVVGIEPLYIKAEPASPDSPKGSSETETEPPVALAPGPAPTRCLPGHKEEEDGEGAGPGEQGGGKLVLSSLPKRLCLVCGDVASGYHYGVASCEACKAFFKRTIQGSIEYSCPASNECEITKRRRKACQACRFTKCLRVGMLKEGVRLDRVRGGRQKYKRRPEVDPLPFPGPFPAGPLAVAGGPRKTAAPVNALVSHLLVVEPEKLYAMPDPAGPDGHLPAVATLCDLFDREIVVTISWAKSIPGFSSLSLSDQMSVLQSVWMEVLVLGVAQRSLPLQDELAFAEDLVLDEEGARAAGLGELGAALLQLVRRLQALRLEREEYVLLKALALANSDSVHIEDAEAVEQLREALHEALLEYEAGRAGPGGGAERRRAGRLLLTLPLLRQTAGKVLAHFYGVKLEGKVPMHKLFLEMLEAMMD
How it was run: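 HepG2 cells transiently transfected with GAL4-UAS reporter units and chimeric NR-Gal4 constructs; after 24 hour compound incubation, reporter mRNA quantified by RT-PCR, fluorescent labelling and capillary electrophoresis, gain of signal versus DMSO.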

[13] = target: X-box-binding protein 1 (Homo sapiens) (UniProt P17861); test: ATG_Xbp1_CIS: Attagene CIS-FACTORIAL HepG2 Assay for human X-box Binding Protein 1 (XBP1) (AID 2282972); conditions: HepG2 XBP1 cis-element reporter, Attagene multiplex; actives raise or lower the signal
X-box-binding protein 1 (Homo sapiens), sequence (P17861 whole entry, looked up, the tested form may be a part): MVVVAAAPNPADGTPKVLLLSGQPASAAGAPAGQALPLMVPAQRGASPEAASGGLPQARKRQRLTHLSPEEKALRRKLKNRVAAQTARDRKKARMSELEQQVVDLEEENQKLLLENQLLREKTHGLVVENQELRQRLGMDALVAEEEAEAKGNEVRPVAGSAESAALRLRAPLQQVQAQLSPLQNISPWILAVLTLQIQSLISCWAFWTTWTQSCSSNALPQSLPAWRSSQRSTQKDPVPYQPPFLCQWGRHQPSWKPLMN
How it was run: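 Fluorescence-labelled cDNA fragments from reporter transcripts, separated by capillary electrophoresis, give the signal. Source: HepG2 cells transfected with promoter-driven reporter units, harvested 24 h post-dose. DMSO served as reference for bidirectional curve fitting.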

[14] = target: Estrogen-related receptor gamma (Homo sapiens) (UniProt P62508); test: ATG_ERRg_TRANS: Attagene TRANS-FACTORIAL HepG2 Assay for human Estrogen-Related Receptor gamma (ERRg) (AID 2282977; active = hit-call score of the fitted dose curve at least 0.9, where 1 is the maximum;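 note: hits increase reporter signal over DMSO so potencies reflect activators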); conditions: HepG2 Attagene TRANS reporter, ERRg transactivation
Estrogen-related receptor gamma (Homo sapiens), sequence (P62508 whole entry, looked up, the tested form may be a part): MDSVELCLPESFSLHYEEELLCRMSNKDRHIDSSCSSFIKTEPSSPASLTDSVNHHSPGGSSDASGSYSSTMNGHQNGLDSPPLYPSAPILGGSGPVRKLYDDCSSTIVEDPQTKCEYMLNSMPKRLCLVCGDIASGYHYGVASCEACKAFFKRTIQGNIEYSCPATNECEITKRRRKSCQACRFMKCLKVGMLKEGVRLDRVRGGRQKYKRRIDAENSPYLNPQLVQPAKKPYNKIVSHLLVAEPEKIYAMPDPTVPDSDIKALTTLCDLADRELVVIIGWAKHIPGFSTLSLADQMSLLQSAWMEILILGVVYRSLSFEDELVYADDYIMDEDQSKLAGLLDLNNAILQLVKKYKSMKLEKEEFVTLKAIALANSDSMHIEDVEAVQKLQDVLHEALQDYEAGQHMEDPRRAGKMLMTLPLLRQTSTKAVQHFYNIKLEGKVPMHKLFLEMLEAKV
How it was run: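 Transient HepG2 transfectants, 24 h compound exposure, GAL4-UAS reporter mRNA by RT-PCR/6-FAM labelling/capillary electrophoresis; positive direction vs DMSO.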

[15] = ATG_GAL4_TRANS: Attagene TRANS-FACTORIAL HepG2 Assay for GAL4 (Internal Marker) (AID 2282976; active = hit-call score of the fitted dose curve at least 0.9, where 1 is the maximum); conditions: HepG2 Attagene TRANS GAL4 internal marker reporter
How it was run: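 Background-control readout: GAL4-UAS reporter transcript in transiently transfected HepG2 cells after 24 h compound exposure. Measured by RT-PCR, 6-FAM primer extension, HpaI digest and capillary electrophoresis; gain-of-signal fit versus DMSO.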

[16] = target: Nuclear receptor subfamily 1 group I member 3 (Homo sapiens) (UniProt Q14994); test: ATG_CAR_TRANS: Attagene TRANS-FACTORIAL HepG2 Assay for human Constitutive Androstane Receptor (CAR) (AID 2282969; active = hit-call score of the fitted dose curve at least 0.9, where 1 is the maximum;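 note: activators raise reporter mRNA above DMSO so AC50 marks induction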); conditions: HepG2 Attagene TRANS-FACTORIAL CAR reporter
Nuclear receptor subfamily 1 group I member 3 (Homo sapiens), sequence (Q14994 whole entry, looked up, the tested form may be a part): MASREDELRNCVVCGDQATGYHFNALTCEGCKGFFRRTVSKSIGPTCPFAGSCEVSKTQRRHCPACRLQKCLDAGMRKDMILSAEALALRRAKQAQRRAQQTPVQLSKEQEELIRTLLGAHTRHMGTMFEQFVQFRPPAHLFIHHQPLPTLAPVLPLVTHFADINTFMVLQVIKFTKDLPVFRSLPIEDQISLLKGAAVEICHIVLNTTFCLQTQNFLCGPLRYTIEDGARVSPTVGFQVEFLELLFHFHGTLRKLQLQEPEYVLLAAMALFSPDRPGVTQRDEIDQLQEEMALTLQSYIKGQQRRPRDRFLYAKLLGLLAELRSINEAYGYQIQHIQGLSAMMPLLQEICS
How it was run: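 HepG2 cells transiently transfected with GAL4-UAS reporter units; TRANS format reads activity of exogenous chimeric NR-Gal4 protein. After 24 h dosing, reporter mRNA quantified by RT-PCR, 6-FAM labelling and capillary electrophoresis; gain of signal fitted against DMSO.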

[17] = ATG_M_19_TRANS: Attagene TRANS-FACTORIAL HepG2 Assay for M19 Transcription Factor (Internal Marker) (AID 2282974; active = hit-call score of the fitted dose curve at least 0.9, where 1 is the maximum); conditions: HepG2 Attagene TRANS-FACTORIAL M19 internal marker reporter
How it was run: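 Transfected HepG2 (GAL4-UAS MRTUs), 24 h compound, TriZol RNA, DNase-treated RT, reporter PCR, FAM label, HpaI digest, CE fluorescence; gain vs DMSO.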

[18] = ATG_TGFb_CIS: Attagene CIS-FACTORIAL HepG2 Assay for human Transforming Growth Factor (TGF) (AID 2282967); conditions: HepG2 Attagene CIS TGFb reporter, mRNA transcription; actives raise or lower the signal
How it was run: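 HepG2 cells transiently transfected with cis-promoter-driven multiple reporter units measure endogenous TF activity; reporter mRNA quantified at 24 h by RT-PCR, FAM labeling, HpaI digestion and capillary electrophoresis. Bidirectional fit vs DMSO.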

Measured: AC50

CC[C@H]1CC[C@H](NCc2cc3c(cc2OC)[C@H]2C[C@H]2C(=O)N3C)[C@H](c2ccccc2)N1
active: [1] 75.6 µM | [4] 47.5 µM | [5] 36.6 µM | [8] 100 µM | [10] 33.2 µM | [13] 96.6 µM
not listed: [15] | [16] | [17] | [18]
inactive: all other assays above

CCCCC(CC)COC(=O)c1ccc(C(=O)OCC(CC)CCCC)cc1 (stereo unspecified)
not listed: [10] | [11] | [14] | [16] | [17] | [18]
inactive: all other assays above

On1ccccc1=S
not listed: [11] | [12] | [15] | [16] | [17] | [18]
inactive: all other assays above

CCOC(=O)CC(CC(=O)OCC)(OC(C)=O)C(=O)OCC
not listed: [1] | [11] | [12] | [14] | [15] | [18]
inactive: all other assays above

Oc1ccc2c(c1)-c1ccccc1C2
inactive: [5] | [6] | [9] | [18] | [15]
active: [1] 46.4 µM | [2] 24.7 µM | [3] 54.2 µM | [4] 11.9 µM | [7] 37.2 µM | [8] 3.93 µM | [10] 28.8 µM | [13] 57.7 µM

COC(=O)c1c(Cl)c(Cl)c(C(=O)OC)c(Cl)c1Cl
not listed: [16] | [18]
inactive: all other assays above

CCOC(=O)c1ccc(C2CCC(NC[C@H](O)COc3ccc(O)c(NS(C)(=O)=O)c3)CC2)cc1 (stereo partly specified)
active: [1] 57.5 µM | [8] 48.3 µM | [10] 48.5 µM | [13] 54.4 µM
not listed: [2] | [11] | [15] | [16] | [18]
inactive: all other assays above

Cn1c(=O)c2c(ncn2C)n(C)c1=O
not listed: [1] | [10] | [11] | [12] | [15]
inactive: all other assays above

NC(=O)NO
not listed: [1] | [11] | [12] | [14] | [16] | [17] | [18]
inactive: all other assays above
